Reference: PubChem BioAssay (EPA / NIEHS)
Where “and” joins values, the source holds several entries; their conditions need not be identical. Equal values may be shown once. Inconclusive results are not listed. Calls of active or inactive are those of the source. The calls were made as follows: active = hit-call score of the fitted dose curve at least 0.9, where 1 is the maximum; inconclusive = response in the unintended direction; inactive = score below 0.9.

How the values were obtained:
[1] = ACEA_AR_antagonist_AUC_viability: ACEA Biosciences xCELLigence Real-Time Cell Analysis on Androgen Receptor Antagonism for Viability (AID 2283776);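 also: 22Rv1 human prostate cancer cells growing on impedance electrode plates; area under impedance growth curve at 80 h after dosing as viability; hits lower the growth signal relative to DMSO meaning cytotoxicity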
How it was run: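 Viability endpoint from label-free cell-index monitoring: 22Rv1 cultures treated with an eight-point 1:4 dilution series starting at 100 uM final, AUC at 80 h fitted against DMSO.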

[2] = test system: frog Estrogen Receptor (ESR1), gene 398734; assay: ATG_frER1_XSP1: Attagene TRANS-FACTORIAL Multi-Species (XSP1) HepG2 Assay for frog Estrogen Receptor (ESR1) (AID 2283777)
Method: (§1) ATG_XSP1_multi-species_TRANS is a cell-based, multiplexed assay created by modifying the existing Attagene TRANS-FACTORIAL system to include a panel of nuclear receptors from some or all the following species: human (Homo sapiens), mouse (Mus musculus), frog (Xenopus laevis), zebrafish (Danio rerio), chicken (Gallus gallus), and turtle (Chrysemys picta). The ECOTOX-FACTORIAL format uses HepG2, a human liver cell line, with measurements taken at 24 hours after chemical dosing in a 24-well plate. Xsp1 included 3 nM 6-alpha-fluorotestosterone to partially stimulate the androgen receptor.ATG_frER1_XSP1 is one of 29 assay components measured or calculated from the ATG_XSP1_multi-species_TRANS assay. It is designed to make measurements of mRNA induction, a form of inducible reporter, as detected with fluorescence intensity signals by Reverse transcription polymerase chain reaction (RT-PCR) and Capillary electrophoresis technology.The assay endpoint ATG_frER1_XSP1 was analyzed in the positive analysis fitting direction relative to DMSO as the negative control and baseline of activity. Using a type of inducible reporter, measures of mRNA for gain-of-signal activity can be used to understand the reporter gene at the transcription factor-level as they relate to the gene ER. Furthermore, this assay endpoint can be referred to as a primary readout, because this assay has produced multiple assay endpoints where this one serves a reporter gene function. To generalize the intended target to other relatable targets, this assay endpoint is annotated to the nuclear receptor intended target family, where the subfamily is steroidal.
(§2) Human liver HepG2 cells are transiently transfected with multiple reporter transcription units (MRTUs) in 6-well plates using FuGene 6 reagent (Roche; 3 ml FuGene/1 mg DNA). The MRTU constructs are regulated by a cis-regulating element (promoter). […] A major difference between the CIS and TRANS system is that in CIS activities of endogenous TFs are measured, whereas the TRANS assay evaluates changes in activities of exogenous, chimeric NR-Gal4 proteins. […] At the end of 24 hour incubation, total RNA was isolated using TriZol reagent (Invitrogen). The isolated RNA is then reverse-transcribed using oligo(dT) primer and Mo-MLV reverse transcriptase (Invitrogen) with DNAse I (Ambion) treatment for 30 min. The one-tenth of the produced cDNA was amplified by PCR using Taq DNA polymerase (Invitrogen) and two reporter sequence-specific primers. The PCR products were fluorescently labeled by primer extension with 6-arboxyfluorescein (6-FAM) 5'-labeled reporter sequence-specific primer (2 min at 95 C, 20 s at 68 C and 10 min at 72 C) and these products were digested with 5U of HpaI (New England Biolabs) for 2h at 37 C. The fragments were purified using Qiaquick PCR columns (Qiagen), analyzed on an ABI 3130xL genetic analyzer (Applied Biosystems) with peak positions identified by using a set of X-rhodamine (ROX)-labeled MapMarker1000 molecular weight standards (BioVentures). The raw capillary electrophoresis data was processed using Attagraph software (Attagene).

[3] = test system: zebrafish Estrogen Receptor (ESR2A), gene 317734; assay: ATG_zfER2a_XSP1: Attagene TRANS-FACTORIAL Multi-Species (XSP1) HepG2 Assay for zebrafish Estrogen Receptor (ESR2A) (AID 2283778)
Method: as §1, with “receptor.ATG_zfER2a_XSP1” for “receptor.ATG_frER1_XSP1”, “ATG_zfER2a_XSP1” for “ATG_frER1_XSP1”
as §2

[4] = target: chicken Estrogen Receptor (ESR1), ESR1 (gene 396099) (UniProt P06212); assay: ATG_chERa_XSP1: Attagene TRANS-FACTORIAL Multi-Species (XSP1) HepG2 Assay for chicken Estrogen Receptor (ESR1) (AID 2283779)
chicken Estrogen Receptor (ESR1), ESR1 (gene 396099), sequence (P06212 whole entry, looked up, the tested form may be a part): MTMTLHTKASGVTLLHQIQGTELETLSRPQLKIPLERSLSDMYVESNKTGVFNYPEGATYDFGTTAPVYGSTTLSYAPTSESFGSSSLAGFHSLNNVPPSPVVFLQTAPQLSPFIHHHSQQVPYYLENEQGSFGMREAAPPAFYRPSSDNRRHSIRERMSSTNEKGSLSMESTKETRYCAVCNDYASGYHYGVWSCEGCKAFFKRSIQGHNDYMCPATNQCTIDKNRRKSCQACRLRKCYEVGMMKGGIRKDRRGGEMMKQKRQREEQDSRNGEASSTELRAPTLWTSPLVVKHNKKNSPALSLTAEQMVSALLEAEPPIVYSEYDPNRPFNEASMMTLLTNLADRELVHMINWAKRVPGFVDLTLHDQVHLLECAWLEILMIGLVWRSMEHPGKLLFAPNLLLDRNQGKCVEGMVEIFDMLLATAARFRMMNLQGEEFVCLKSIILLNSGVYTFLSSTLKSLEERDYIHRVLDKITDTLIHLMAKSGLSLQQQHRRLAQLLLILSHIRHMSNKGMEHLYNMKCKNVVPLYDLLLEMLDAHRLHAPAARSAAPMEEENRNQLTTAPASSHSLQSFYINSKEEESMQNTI
How it was run: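 Trans-activation of an exogenous chicken ERα–Gal4 chimera read as reporter transcript (RT-PCR, fluorescent labeling, capillary electrophoresis) after 24 h compound exposure of transfected HepG2; medium held 3 nM 6-alpha-fluorotestosterone. Positive-direction fit against DMSO.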

[5] = test system: turtle Estrogen Receptor (ESR1), gene 101933533; assay: ATG_trERa_XSP1: Attagene TRANS-FACTORIAL Multi-Species (XSP1) HepG2 Assay for turtle Estrogen Receptor (ESR1) (AID 2283781)
How it was run: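 Transactivation measured 24 h post-dose as reporter mRNA (RT-PCR, fluorescent capillary electrophoresis) from an NR-Gal4 turtle ER construct in HepG2. Medium included 3 nM 6-alpha-fluorotestosterone; increase over DMSO fitted.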

[6] = ACEA_ER_AUC_viability: ACEA Biosciences xCELLigence Real-Time Cell Analysis on Estrogen Receptor Agonism for Viability (AID 2283782);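 also: hit means loss of impedance signal meaning reduced cell growth or viability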
How it was run: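 Viability endpoint: reduced impedance area under the curve relative to DMSO, recorded by real-time electrode sensing over ~80 h of continuous exposure. Duplicate plates of T47D in hormone-depleted medium; eight concentrations, 1:4 dilutions, 100 uM maximum.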

AR (gene 367) = AR (gene 367) (UniProt P10275); assay: ACEA_AR_agonist_80hr: ACEA Biosciences xCELLigence Real-Time Cell Analysis on Androgen Receptor Agonism for Proliferation (AID 2283783);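 also: hits increase impedance growth signal above DMSO baseline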
AR (gene 367), sequence (P10275 whole entry, looked up): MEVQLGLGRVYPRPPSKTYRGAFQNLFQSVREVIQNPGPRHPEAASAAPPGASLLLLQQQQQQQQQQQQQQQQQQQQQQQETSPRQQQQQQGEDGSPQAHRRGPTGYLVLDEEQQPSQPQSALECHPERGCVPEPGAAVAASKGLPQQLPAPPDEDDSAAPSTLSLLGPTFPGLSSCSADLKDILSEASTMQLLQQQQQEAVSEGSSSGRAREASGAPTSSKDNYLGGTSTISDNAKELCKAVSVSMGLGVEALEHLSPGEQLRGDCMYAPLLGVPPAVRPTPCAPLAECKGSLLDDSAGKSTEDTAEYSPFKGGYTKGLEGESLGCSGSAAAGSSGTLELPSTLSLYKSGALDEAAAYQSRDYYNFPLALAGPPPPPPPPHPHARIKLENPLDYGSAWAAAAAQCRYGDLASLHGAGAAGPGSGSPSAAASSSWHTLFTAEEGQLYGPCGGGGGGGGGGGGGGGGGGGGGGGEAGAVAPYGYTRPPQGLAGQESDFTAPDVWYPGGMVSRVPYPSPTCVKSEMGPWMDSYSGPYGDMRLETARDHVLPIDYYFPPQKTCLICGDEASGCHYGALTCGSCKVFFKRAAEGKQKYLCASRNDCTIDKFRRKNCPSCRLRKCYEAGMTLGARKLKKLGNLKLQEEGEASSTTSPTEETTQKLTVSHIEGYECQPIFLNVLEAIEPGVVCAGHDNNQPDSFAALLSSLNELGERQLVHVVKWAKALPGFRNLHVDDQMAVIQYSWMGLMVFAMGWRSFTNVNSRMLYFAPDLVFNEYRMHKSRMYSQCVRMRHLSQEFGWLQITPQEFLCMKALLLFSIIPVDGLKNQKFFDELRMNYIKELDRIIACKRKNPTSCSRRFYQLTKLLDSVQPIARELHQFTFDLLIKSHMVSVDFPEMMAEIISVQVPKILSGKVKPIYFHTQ
How it was run: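 Eight concentrations, 1:4 serial dilution from a 100 uM final top, in biological duplicate. Impedance-based real-time growth of 22Rv1 cells after overnight baseline, recorded hourly and read at 80 hours. Controls: testosterone, MG132, assay media.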

[7] = STM_H9_NormalizedViability: Cytotoxicity Assessment at 120 hours in the Stemina devTOX quickPredict H9 human embryonic stem cell (hESC)-based Assay (AID 2283784)
How it was run: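 Viability of the cell layer was taken from live-cell protease cleavage of a fluorogenic substrate after compound exposure of undifferentiated H9 stem cells, with replenishment each 24h. Fluorescence was normalized to vehicle (0.1% DMSO).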

[8] = target: Estrogen receptor (Homo sapiens) (UniProt P03372); assay: ATG_hERa_XSP1: Attagene TRANS-FACTORIAL Multi-Species (XSP1) HepG2 Assay for human Estrogen Receptor (ESR1) (AID 2283780)
Estrogen receptor (Homo sapiens), sequence (P03372 whole entry, looked up, the tested form may be a part): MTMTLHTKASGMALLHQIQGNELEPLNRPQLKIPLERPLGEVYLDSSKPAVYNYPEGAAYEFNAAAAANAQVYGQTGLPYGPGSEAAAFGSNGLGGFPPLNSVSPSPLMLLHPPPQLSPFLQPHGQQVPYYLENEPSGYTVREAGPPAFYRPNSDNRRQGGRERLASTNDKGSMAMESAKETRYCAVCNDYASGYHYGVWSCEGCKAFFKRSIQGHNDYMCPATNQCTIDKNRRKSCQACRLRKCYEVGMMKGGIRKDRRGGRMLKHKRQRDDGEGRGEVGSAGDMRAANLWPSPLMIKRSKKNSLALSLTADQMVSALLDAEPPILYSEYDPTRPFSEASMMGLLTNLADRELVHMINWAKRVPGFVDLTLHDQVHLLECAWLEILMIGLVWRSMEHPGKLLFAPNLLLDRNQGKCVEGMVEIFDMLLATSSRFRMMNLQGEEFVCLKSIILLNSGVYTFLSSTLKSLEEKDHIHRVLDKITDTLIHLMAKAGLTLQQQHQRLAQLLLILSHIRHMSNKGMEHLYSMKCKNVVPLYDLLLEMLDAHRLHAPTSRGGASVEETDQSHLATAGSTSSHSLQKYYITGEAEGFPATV
How it was run: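 Reporter transcripts from multiplexed GAL4-UAS units driven by NR-Gal4 chimeras in transiently transfected HepG2 were measured by RT-PCR with capillary electrophoresis 24 h post-dose, with 3 nM 6-alpha-fluorotestosterone present; gain-of-signal relative to DMSO.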

Compound: CNC
- outcome [1]: inactive

Compound: CC(C)(C)CC(C)(C)c1ccc(O)cc1
- AC50 [1]: 8.78 µM (active)
- AC50 [2]: 1.86 µM (active)
- outcome [3]: inactive
- AC50 [4]: 2.21 µM (active)
- AC50 [5]: 2.15 µM (active)
- AC50 [6]: 21.2 µM (active) and 21.4 µM (active) and 21.5 µM (active)
- outcome (AR (gene 367)): inactive

Compound: O=C1C2(Cl)C3(Cl)C4(Cl)C(Cl)(Cl)C5(Cl)C3(Cl)C1(Cl)C5(Cl)C24Cl (stereo not given)
- AC50 [1]: 7.14 µM (active)
- AC50 [2]: 0.271 µM (active)
- AC50 [4]: 0.0284 µM (active)
- AC50 [5]: 0.383 µM (active)
- AC50 [6]: 10.4 µM (active) and 7.76 µM (active) and 8.91 µM (active)
- outcome (AR (gene 367)): inactive
- outcome [7]: inactive

Compound: Clc1nc(Cl)nc(Cl)n1
- outcome [1]: inactive
- outcome [6]: inactive

Compound: Cl/C=C\C[N+]12CN3CN(CN(C3)C1)C2
- outcome [1]: inactive
- AC50 [6]: 50 µM (active)

Compound: CC(=O)C=C(C)C
- outcome [1]: inactive

Compound: CC1(C)CCC(Cc2ccc(Cl)cc2)C1(O)Cn1cncn1 (stereo not given)
- outcome [1]: inactive
- outcome [2]: inactive
- outcome [3]: inactive
- AC50 [4]: 1.35 µM (active)
- AC50 [8]: 5.17 µM (active)
- outcome [5]: inactive
- AC50 [6]: 74.5 µM (active)

Compound: CCOP(=S)(OCC)Oc1nc(Cl)c(Cl)cc1Cl
- AC50 [1]: 63.3 µM (active)
- AC50 [6]: 87.6 µM (active)

Compound: Clc1ccc(C2(Cn3cncn3)CC(Br)CO2)c(Cl)c1 (stereo not given)
- outcome [1]: inactive

Compound: CCCCCCCCSC(=O)Oc1cc(Cl)nnc1-c1ccccc1
- outcome [1]: inactive

Compound: O=S(=O)(c1ccc(Cl)cc1)c1ccc(Cl)cc1
- outcome [1]: inactive

Compound: CC12CC1(C)C(=O)N(c1cc(Cl)cc(Cl)c1)C2=O (stereo not given)
- AC50 [1]: 81 µM (active)
- outcome [2]: inactive
- outcome [3]: inactive
- AC50 [4]: 100 µM (active)
- AC50 [5]: 30.9 µM (active)
- outcome [6]: inactive
- outcome [7]: inactive

Compound: CC(C)C1CCC(Cc2ccc(Cl)cc2)C1(O)Cn1cncn1 (stereo not given)
- AC50 [1]: 4.94 µM (active)
- AC50 [6]: 19.9 µM (active)

Compound: C=CCc1ccc(OC)cc1
- outcome [1]: inactive
- outcome [6]: inactive

Compound: Cl/C=C/Cl
- outcome [1]: inactive

Compound: O=C(Cc1ccccc1)c1ccccc1
- outcome [1]: inactive

Compound: CC(C)(c1ccccc1)c1ccc(O)c(C(C)(C)c2ccccc2)c1
- AC50 [1]: 12.8 µM (active)
- AC50 [6]: 8.68 µM (active)

Compound: Oc1ccc(-c2ccccc2)cc1
- AC50 [1]: 1.1 µM (active)

Compound: C1CCC(NC2CCCCC2)CC1
- outcome [1]: inactive

Compound: CCOP(=S)(OCC)SCSP(=S)(OCC)OCC
- AC50 [1]: 67 µM (active)

Compound: CCC(=O)C(CC(C)N(C)C)(c1ccccc1)c1ccccc1 (stereo not given)
- AC50 [1]: 32.9 µM (active)
- AC50 [6]: 36.2 µM (active)

Compound: COc1cc(-c2ccc(N)c(OC)c2)ccc1N
- AC50 [1]: 18.4 µM (active) and 22.3 µM (active)

Compound: O=C(O)C(F)(F)C(F)(F)C(F)(F)C(F)(F)C(F)(F)C(F)(F)F
- outcome [1]: inactive

Compound: OCc1ccco1
- outcome [1]: inactive

Compound: NNC(=S)NN
- outcome [1]: inactive

Compound: Oc1cccc2cccnc12
- AC50 [1]: 18.6 µM (active) and 9.5 µM (active)
- outcome [6]: inactive

Compound: Cc1ccc(N)cc1Cl
- outcome [1]: inactive

Compound: CCCCCCCCc1ccc(O)cc1
- AC50 [1]: 28.9 µM (active)
- AC50 [6]: 24.4 µM (active)

Compound: CC(C)(C)c1cc(O)ccc1O
- AC50 [1]: 86.2 µM (active)
- outcome [2]: inactive
- outcome [3]: inactive
- AC50 [4]: 8.92 µM (active)
- AC50 [8]: 8.75 µM (active)
- AC50 [5]: 8.26 µM (active)
- AC50 [6]: 9.53 µM (active)

Compound: O=C(NCO)NCO
- outcome [1]: inactive

Compound: CC1(C)Cc2cccc(O)c2O1
- outcome [1]: inactive

Compound: CC(C)c1cccc(C(C)C)c1O
- outcome [1]: inactive

Compound: N#CN=C(N)N
- outcome [1]: inactive

Compound: Cc1ccccc1C(=O)Nc1cccc(OC(C)C)c1
- outcome [1]: inactive

Compound: CN(C)N=O
- outcome [1]: inactive
- outcome [6]: inactive

Compound: C[C@H]1CCCC(=O)CCC/C=C/c2cc(O)cc(O)c2C(=O)O1
- AC50 [1]: 31.3 µM (active) and 9.08 µM (active)
- outcome (AR (gene 367)): inactive

Compound: O=C(Nc1ccc2[nH]ccc2c1)c1cc2cc(F)ccc2n1Cc1cccc(F)c1
- AC50 [1]: 10 µM (active)
- AC50 [6]: 12.4 µM (active)
- outcome [7]: inactive
